Calls of active or inactive are those of the source. The calls were made as follows: active = hit-call score of the fitted dose curve at least 0.9, where 1 is the maximum; inactive = score below 0.9.
What was measured:
[1] = BSK_hDFCGF_SRB: Viability Assessment in the BioMAP Diversity Plus: hDFCGF Assay (AID 2283061); conditions: primary human foreskin fibroblasts;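 also: cells exposed to compound for 24 h before the read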
Summary of the method: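 SRB-based viability read on primary human skin fibroblasts at 24 h: TCA fixation, 0.1% dye, 560 nm. Gain or loss of signal is fitted against the DMSO negative control.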

[2] = read-out: TIMP metallopeptidase inhibitor 1 (TIMP1), TIMP1 (gene 7076); assay: BSK_hDFCGF_TIMP1: BioMAP Diversity Plus: hDFCGF Assay for TIMP metallopeptidase inhibitor 1 (TIMP1) Biomarker Activity (AID 2283062); conditions: primary human foreskin fibroblasts; actives raise or lower the signal
Summary of the method: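 Bidirectional curve fitting against DMSO baseline yielded this endpoint, based on ELISA detection of TIMP-1 in primary human foreskin fibroblasts exposed to compound for 24 h.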

[3] = read-out: Monokine induced gamma interferon (MIG), CXCL9 (gene 4283); assay: BSK_hDFCGF_MIG: BioMAP Diversity Plus: hDFCGF Assay for Monokine induced gamma interferon (MIG) Biomarker Activity (AID 2283063); conditions: primary human foreskin fibroblasts; actives raise or lower the signal
Summary of the method: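 Endpoint derived by bidirectional fitting relative to DMSO; MIG quantified via ELISA in primary human foreskin fibroblasts harvested 24 h after dosing.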

[4] = read-out: Matrix Metallopeptidase 1 (MMP1), MMP1 (gene 4312); assay: BSK_hDFCGF_MMP1: BioMAP Diversity Plus: hDFCGF Assay for Matrix Metallopeptidase 1 (MMP1) Biomarker Activity (AID 2283064); conditions: primary human foreskin fibroblasts; actives raise or lower the signal
Summary of the method: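 hDFCGF primary fibroblasts (human foreskin); chemical added; 24 h; MMP1 by ELISA; bidirectional fit vs DMSO.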

[5] = read-out: Vascular cell adhesion molecule 1 (VCAM1), VCAM1 (gene 7412); assay: BSK_hDFCGF_VCAM1: BioMAP Diversity Plus: hDFCGF Assay for Vascular cell adhesion molecule 1 (VCAM1) Biomarker Activity (AID 2283065); conditions: primary human foreskin fibroblasts; actives raise or lower the signal;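 as to AC50: VCAM-1 protein level quantified by ELISA after 24 h chemical exposure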
Summary of the method: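 Measured after 24 h chemical treatment of primary human skin fibroblasts, VCAM-1 was detected by ELISA and concentration-response analysed in both directions versus DMSO vehicle.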

[6] = read-out: Plasminogen activator inhibitor-1 (PAI1), SERPINE1 (gene 5054); assay: BSK_hDFCGF_PAI1: BioMAP Diversity Plus: hDFCGF Assay for Plasminogen activator inhibitor-1 (PAI1) Biomarker Activity (AID 2283066); conditions: primary human foreskin fibroblasts; actives raise or lower the signal
Summary of the method: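 Primary dermal fibroblasts (human foreskin), hDFCGF system; compound 24 h; PAI-1 by ELISA; bidirectional fit vs DMSO control.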

[7] = read-out: Intercellular Adhesion Molecule 1 (ICAM1), ICAM1 (gene 3383); assay: BSK_KF3CT_ICAM1: BioMAP Diversity Plus: KF3CT Assay for Intercellular Adhesion Molecule 1 (ICAM1) Biomarker Activity (AID 2283067); conditions: primary human keratinocytes with fibroblasts; actives raise or lower the signal
Summary of the method: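 Bidirectional curve fitting against a DMSO baseline was applied to ICAM-1 ELISA signal from primary human skin co-cultures harvested 24 h after treatment, with SRB staining of parallel wells for overt cytotoxicity.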

[8] = read-out: Interferon-gamma inducible Protein 10 (IP10), CXCL10 (gene 3627); assay: BSK_KF3CT_IP10: BioMAP Diversity Plus: KF3CT Assay for Interferon-gamma inducible Protein 10 (IP10) Biomarker Activity (AID 2283068); conditions: primary human keratinocytes with fibroblasts; actives raise or lower the signal
Summary of the method: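 ELISA read-out of IP-10 after 24 h chemical dosing of human skin primary co-culture (keratinocytes, foreskin fibroblasts). Gain or loss of signal relative to DMSO, bidirectional curve fit.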

[9] = BSK_KF3CT_SRB: Viability Assessment in the BioMAP Diversity Plus: KF3CT Assay (AID 2283069); conditions: primary human keratinocytes with fibroblasts;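 also: total protein by sulforhodamine B staining as a cytotoxicity measure; read 24 h after compound addition; fitted for both signal gain and loss against DMSO baseline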
Summary of the method: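 Keratinocytes co-cultured with foreskin fibroblasts (human primary); chemical added, 24 h; fix 10% TCA, stain 0.1% SRB, A560. Bidirectional fit vs DMSO.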

[10] = read-out: Interleukin-1 alpha (IL1a), IL1A (gene 3552); assay: BSK_KF3CT_IL1a: BioMAP Diversity Plus: KF3CT Assay for Interleukin-1 alpha (IL1a) Biomarker Activity (AID 2283070); conditions: primary human keratinocytes with fibroblasts; actives raise or lower the signal
Summary of the method: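 Chemicals were dosed onto co-cultured human keratinocytes and foreskin fibroblasts, IL-1a was quantified by ELISA at 24 h, and activity was fitted in both directions relative to DMSO controls.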

[11] = read-out: Transforming growth factor beta 1 (TGFb1), TGFB1 (gene 7040); assay: BSK_KF3CT_TGFb1: BioMAP Diversity Plus: KF3CT Assay for Transforming growth factor beta 1 (TGFb1) Biomarker Activity (AID 2283072); conditions: primary human keratinocytes with fibroblasts; actives raise or lower the signal
Summary of the method: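 Primary human skin cells (keratinocytes, foreskin fibroblasts) were co-cultured, exposed to test chemical and sampled at 24 h. TGF-b1 levels were measured by ELISA and fitted bidirectionally relative to DMSO.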

[12] = read-out: C-C motif chemokine 2 (Homo sapiens) (UniProt P13500); assay: BSK_KF3CT_MCP1: BioMAP Diversity Plus: KF3CT Assay for Monocyte Chemoattractant Protein 1 (MCP1/CCL2) Biomarker Activity (AID 2283073); conditions: primary human keratinocytes with fibroblasts; actives raise or lower the signal
Summary of the method: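 Biomarker MCP-1 is measured by ELISA in primary human keratinocytes co-cultured with foreskin fibroblasts, 24 h after chemical treatment; DMSO serves as the negative control and activity baseline.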

[13] = read-out: Matrix Metallopeptidase 9 (MMP9), MMP9 (gene 4318); assay: BSK_KF3CT_MMP9: BioMAP Diversity Plus: KF3CT Assay for Matrix Metallopeptidase 9 (MMP9) Biomarker Activity (AID 2283074); conditions: primary human keratinocytes with fibroblasts; actives raise or lower the signal;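 as to AC50: MMP9 protein level quantified by ELISA in the co-culture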
Summary of the method: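 Human keratinocyte/foreskin fibroblast co-culture; compound added; 24 h; MMP-9 by ELISA; bidirectional fit vs DMSO baseline.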

[14] = read-out: urokinase plasminogen activator (uPA), PLAU (gene 5328); assay: BSK_KF3CT_uPA: BioMAP Diversity Plus: KF3CT Assay for urokinase plasminogen activator (uPA) Biomarker Activity (AID 2283075); conditions: primary human keratinocytes with fibroblasts; actives raise or lower the signal
Summary of the method: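 ELISA readout of uPA, analyzed for signal gain or loss relative to DMSO, from a human primary keratinocyte–foreskin fibroblast co-culture measured 24 h after chemical treatment.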

CD40, CD40 (gene 958) = assay: BSK_LPS_CD40: BioMAP Diversity Plus: LPS Assay for CD40 Biomarker Activity (AID 2283076); conditions: primary human HUVEC with PBMC; actives raise or lower the signal
Summary of the method: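 Using a multiplexed primary human co-culture (umbilical vein endothelium plus PBMC), CD40 was read by ELISA 24 h after dosing, with cytotoxicity tracked by sulforhodamine B staining of parallel cultures and activity fitted bidirectionally versus DMSO.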

[15] = read-out: E-selectin (Homo sapiens) (UniProt P16581); assay: BSK_LPS_Eselectin: BioMAP Diversity Plus: LPS Assay for Eselectin Biomarker Activity (AID 2283077); conditions: primary human HUVEC with PBMC; actives raise or lower the signal
Summary of the method: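 Dose chemical onto LPS-driven HUVEC/PBMC co-culture; after 24 h, run ELISA for E-selectin; fit up- and down-going responses relative to DMSO control.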

[16] = read-out: Interleukin-8 (IL8), CXCL8 (gene 3576); assay: BSK_LPS_IL8: BioMAP Diversity Plus: LPS Assay for Interleukin-8 (IL8) Biomarker Activity (AID 2283078); conditions: primary human HUVEC with PBMC; actives raise or lower the signal
Summary of the method: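 In this LPS system, chemical-treated human umbilical vein endothelium/PBMC co-cultures were harvested at 24 h for IL-8 ELISA.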

[17] = BSK_LPS_SRB: Viability Assessment in the BioMAP Diversity Plus: LPS Assay (AID 2283079); conditions: primary human HUVEC with PBMC;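 also: total protein by sulforhodamine B absorbance as a cytotoxicity measure; measured one day after compound addition; fitted in both directions against DMSO so loss or gain of signal counts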
Summary of the method: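 Cytotoxicity endpoint in human endothelial–PBMC co-culture: 24 h exposure, then SRB (0.1%) staining, 560 nm read.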

[18] = read-out: Interleukin-1 alpha (IL1a), IL1A (gene 3552); assay: BSK_LPS_IL1a: BioMAP Diversity Plus: LPS Assay for Interleukin-1 alpha (IL1a) Biomarker Activity (AID 2283080); conditions: primary human HUVEC with PBMC; actives raise or lower the signal
Summary of the method: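 Primary human HUVEC and PBMC co-culture stimulated with LPS is dosed and harvested at 24 h. Both increases and decreases in ELISA-measured IL-1a are scored relative to DMSO.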

[19] = read-out: TIMP metallopeptidase inhibitor 2 (TIMP2), TIMP2 (gene 7077); assay: BSK_KF3CT_TIMP2: BioMAP Diversity Plus: KF3CT Assay for TIMP metallopeptidase inhibitor 2 (TIMP2) Biomarker Activity (AID 2283071); conditions: primary human keratinocytes with fibroblasts; actives raise or lower the signal
Summary of the method: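 Cells: human keratinocytes co-cultured with foreskin fibroblasts. Treat with chemical, 24 h. Measure TIMP-2 by ELISA; fit curves bidirectionally vs DMSO baseline.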

Measured: AC50

E-selectin (Homo sapiens), sequence (P16581 whole entry, looked up): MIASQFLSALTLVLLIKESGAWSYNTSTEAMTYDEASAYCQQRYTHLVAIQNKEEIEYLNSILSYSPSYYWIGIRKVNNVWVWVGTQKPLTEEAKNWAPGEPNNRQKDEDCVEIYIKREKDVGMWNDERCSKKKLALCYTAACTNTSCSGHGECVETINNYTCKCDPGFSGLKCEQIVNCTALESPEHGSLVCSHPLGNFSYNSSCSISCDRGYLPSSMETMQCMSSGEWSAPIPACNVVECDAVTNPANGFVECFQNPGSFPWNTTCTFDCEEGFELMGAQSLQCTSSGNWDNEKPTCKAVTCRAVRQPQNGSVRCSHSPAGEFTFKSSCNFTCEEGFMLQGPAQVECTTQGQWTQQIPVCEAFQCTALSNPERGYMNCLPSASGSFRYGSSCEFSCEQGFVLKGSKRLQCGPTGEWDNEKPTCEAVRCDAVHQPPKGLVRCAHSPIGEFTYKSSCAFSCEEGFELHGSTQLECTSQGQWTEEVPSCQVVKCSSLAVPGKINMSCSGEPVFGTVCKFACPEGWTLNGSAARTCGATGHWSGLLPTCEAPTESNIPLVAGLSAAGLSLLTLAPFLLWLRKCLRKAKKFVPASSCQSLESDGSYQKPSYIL

C[C@]12CC[C@@H]3c4ccc(O)cc4CC[C@H]3[C@@H]1CC[C@H]2O
active: [5] 15.4 µM | [17] 9.95 µM
not listed: [19]
inactive: all other assays above

CC(C)(C)c1cc(/C=C2\SC(N)=NC2=O)cc(C(C)(C)C)c1O
inactive: [7] | [10]
active: [1] 20 µM | [2] 31 µM | [3] 14.2 µM | [4] 20 µM | [5] 15.6 µM | [6] 20 µM | [8] 9.94 µM | [9] 7.93 µM | [11] 12.8 µM | [12] 6.59 µM | [13] 9.79 µM | [14] 12.5 µM | CD40, CD40 (gene 958) 13 µM | [15] 27.2 µM | [16] 20 µM | [17] 26.4 µM | [18] 11.5 µM

Clc1cc(Cl)c2c(c1)N=C1CCCCCN1C2
not listed: [16] | [19]
inactive: all other assays above

O=C1O[C@H]([C@@H](O)CO)C(O)=C1O
not listed: [17] | [18] | [19]
inactive: all other assays above

Cc1occc1C(=O)Nc1ccc(C(=O)N2CCC(F)(F)/C(=C\C(=O)N3CCC(N4CCCCC4)CC3)c3ccccc32)cc1
not listed: [17] | [18] | [19]
inactive: all other assays above

Oc1ccccc1
not listed: [16] | [17] | [19]
inactive: all other assays above

CO[C@H]1/C=C/O[C@@]2(C)Oc3c(C)c(O)c4c(O)c(c(/C=N/N5CCN(C)CC5)c(O)c4c3C2=O)NC(=O)/C(C)=C\C=C\[C@H](C)[C@H](O)[C@@H](C)[C@@H](O)[C@@H](C)[C@H](OC(C)=O)[C@@H]1C
not listed: [4] | [16]
inactive: all other assays above

O=C(OCCCCCCOC(=O)c1ccccc1)c1ccccc1
not listed: [18] | [19]
inactive: all other assays above

Cc1cc(F)ccc1-c1cc(N2CC[C@@H](O)[C@H]2CO)ncc1N(C)C(=O)C(C)(C)c1cc(C(F)(F)F)cc(C(F)(F)F)c1
active: [1] 15.7 µM | [2] 12.4 µM | [3] 15.8 µM | [4] 16.7 µM | [5] 12.6 µM | [6] 11.3 µM | [7] 26.3 µM | [8] 13.2 µM | [9] 13.5 µM | [10] 15 µM | [11] 25.1 µM | [12] 14.9 µM | [13] 12.3 µM | [14] 12.7 µM | CD40, CD40 (gene 958) 8.65 µM | [15] 11.3 µM | [17] 11.3 µM

C[C@]12CC[C@@H]3c4ccc(O)cc4CC[C@H]3[C@@H]1CCC2=O
active: [15] 0.122 µM
not listed: [16] | [17] | [18] | [19]
inactive: all other assays above

CCCCCCCCCCCO
active: [1] 30 µM | [3] 32.1 µM
not listed: [16] | [18] | [19]
inactive: all other assays above

O=C(Nc1ccc(Cl)cc1)Nc1ccc(Cl)c(Cl)c1
active: [1] 0.138 µM | [3] 0.148 µM | [4] 0.242 µM | [5] 0.47 µM | [6] 0.7 µM | [13] 1.49 µM | CD40, CD40 (gene 958) 2.42 µM | [15] 2.15 µM
not listed: [16] | [17] | [18] | [19]
inactive: all other assays above

Cc1cccc2ccccc12
not listed: [16] | [18] | [19]
inactive: all other assays above
